Results published in PubChem BioAssay (Tox21).
Records with an inconclusive call do not appear. Values without a mark were called inactive. Calls follow the shape of the full dose curve.

Experiment: qHTS assay to identify small molecule agonists or antagonists of the thyroid stimulating hormone receptor (TSHR) signaling pathway - wild type cell line counter screen (AID 1259384)
Conditions: HEK293 wild type, cAMP HTRF counter-screen; series mostly up to 92.4 µM; cAMP activity change: at the top concentration
Text: U.S. Tox21 Program National Center for Advancing Translational Sciences [NCATS] NIH Chemical Genomics Center [NCGC] U.S. Environmental Protection Agency [EPA] National Institutes of Environmental Health Sciences [NIEHS] National Toxicology Program [NTP] U.S. Food and Drug Administration [FDA] Tox21 Assay Overview: TSHR is the receptor for thyrotropin (thyroid stimulating hormone or TSH), a member of the glycoprotein hormone family. TSH is released by the anterior pituitary gland and is the main regulator of thyroid gland growth and development. Upon binding circulating thyrotropin, a G-protein signal cascade activates adenylyl cyclase and […] cAMP concentration is increased. cAMP is a key second messenger involved extensively in cellular signal transduction pathways associated with the majority of G-protein coupled receptors (GPCRs). The activation of these GPCRs by neurotransmitters, lipids, nucleotides, peptides and hormones results in the activation or the inhibition of plasma membrane-bound adenylate cyclase through heterotrimeric G-proteins. A cell-based TSHR-Hek293 assay can be used to identify TSHR agonists. To eliminate the false positive compounds identified from screening a cell-based TSHR-Hek293 cell line, cAMP assay in a wild type Hek293 cells was used as a counter screening.
Tox21 Assay Protocol Summary: Hek293 cells (wild type) were dispensed at 800 cells/4 uL/well in 1536-well white plates using a Multidrop dispenser. After the assay plates were incubated at a 37 C/5% CO2 incubator for 18 hrs, 23 nL of compounds dissolved in DMSO, positive controls or DMSO only was transferred to the assay plate by a pin tool, followed by 1 ul medium containing Ro20-1724. After 30 min of incubation at room temperature, 2.5 ul/well of cAMP-d2 and 2.5 ul/well of anti-cAMP-cryptate were added respectively into the assay plates using a Flying Reagent Dispenser. The plates were incubated at room temperature for 1 hr. The fluorescence intensity in the plates was measured using an Envision plate reader. Each test compound was measured at 15 concentrations and in triplicates.
% is scaled to controls: 0 for no effect and ±100 for the full control effect.

Structure (SMILES) | cAMP activity change
CN1CCC(=C2c3ccccc3C=Cc3ccccc32)CC1 | 0.897% [at 42.5 µM, active compounds read high]
COc1ccc(OC)c(OC)c1 | 2.62%
NCCCOCCOCCOCCCN | -0.99%
CCCCCCCCCCCCCCCC(=O)OC/C=C(C)/C=C/C=C(C)/C=C/C1=C(C)CCCC1(C)C | -4.92%
CCCCOC(=O)/C=C\C(=O)OCCCC | 3.82%
CCCC[C@H]1CN(CC2CCOCC2)C(=O)OC12CCN(C1(C)CCN(C(=O)c3c(C)ncnc3C)CC1)CC2 | -1.17%
CC(=O)O[C@@H]1C(=O)O[C@@H]2[C@H]1OC(=O)[C@@H]2OC(C)=O | -8.42% [at 42.5 µM, active compounds read high]
CC(O)C1CCCCC1 (stereo not given) | -1.62%
CCCCC(CC)(CO)CO | 0.697%
CCCCCCCCCO | -0.283%
N[C@H]1C(O)O[C@H](CO)[C@H](O)[C@@H]1O (stereo not given in full) | -6.21%
CC(=O)O[C@H]1C[C@@H]2CC[C@@H]3[C@H](CC[C@@]4(C)[C@H]3C[C@H]([N+]3(C)CCCCC3)[C@@H]4OC(C)=O)[C@@]2(C)C[C@@H]1N1CCCCC1 | -3.62% [at 42.5 µM, active compounds read high]
CN(C)CCCNCCCN | 6.05%
C1CCC2OC2C1 (stereo not given) | 2.41%
Nc1nc(CC(=O)O)cs1 | 0.642%
O=C(O)Cc1sc(-c2ccccc2)nc1-c1ccc(Cl)cc1 | 6.3% [at 42.5 µM, active compounds read high]
O=C1[C@H](CC[C@H](O)c2ccc(F)cc2)[C@@H](c2ccc(O)cc2)N1c1ccc(F)cc1 | 4.08% [at 42.5 µM, active compounds read high]
CC(C)(C)c1cc(CCC(=O)OCC(COC(=O)CCc2cc(C(C)(C)C)c(O)c(C(C)(C)C)c2)(COC(=O)CCc2cc(C(C)(C)C)c(O)c(C(C)(C)C)c2)COC(=O)CCc2cc(C(C)(C)C)c(O)c(C(C)(C)C)c2)cc(C(C)(C)C)c1O | 0.404% [at 42.5 µM, active compounds read high]
CN(c1nccc(=O)[nH]1)C1CCN(c2nc3ccccc3n2Cc2ccc(F)cc2)CC1 | 3.08% [at 42.5 µM, active compounds read high]
C=CC[N+]1([C@H]2C[C@H]3[C@@H]4CC[C@H]5C[C@H](OC(C)=O)[C@@H](N6CCCCC6)C[C@]5(C)[C@H]4CC[C@]3(C)[C@H]2OC(=O)CC)CCCCC1 | 10.7% [at 42.5 µM, active compounds read high]

Structure (SMILES) | cAMP activity change
CC(C)=CCCC(C)CC=O (stereo not given) | -2.06%
Cc1ccc(C(=O)C(C)CN2CCCCC2)cc1 (stereo not given) | -3.28% [at 42.5 µM, active compounds read high]
CN(C)CCCOc1nn(Cc2ccccc2)c2ccccc12 | 1.6% [at 42.5 µM, active compounds read high]
CCCCCOC(=O)COc1cc(N2C(=O)C3=C(CCCC3)C2=O)c(F)cc1Cl | -1.45%
CN1CCC(=C2c3ccccc3CCc3sccc32)CC1 | 5.07% [at 42.5 µM, active compounds read high]
CN1CCN(C2=Nc3cc(Cl)ccc3Nc3ccccc32)CC1 | -1.85% [at 42.5 µM, active compounds read high]
Cn1c(=O)c2c(ncn2CC(O)CO)n(C)c1=O (stereo not given) | -1.07% [at 42.5 µM, active compounds read high]
Cc1c(Cn2ccnc2)c2ccccc2n1CCC(=O)O | -1.5% [at 42.5 µM, active compounds read high]
Nc1ccc(C(=O)N2CC3CC(CN(Cc4ccccc4)C3)C2)cc1 | 2.01% [at 42.5 µM, active compounds read high]
COC(Cc1ccccc1)OC | 3.35%
CCCCCCCC/C=C\CCCCCCCC(N)=O | 4.65%
CCN(CC)C(C)=O | 4.14%
COc1ccc([C@@H]2Sc3ccccc3N(CCN(C)C)C(=O)[C@@H]2OC(C)=O)cc1 | -2.8% [at 42.5 µM, active compounds read high]
Cc1ccccc1N=Nc1ccc(N=Nc2c(O)ccc3ccccc23)c(C)c1 | 4.1% [at 42.5 µM, active compounds read high]
CC(C)(C)c1ccc(S)cc1 | 1.43%
COc1cc(C(C)(C)C)c(O)c(C(C)(C)C)c1 | 6.07%
Oc1ccc(Cc2ccccc2)cc1 | 2.9%
N#CCc1cccc(C(F)(F)F)c1 | -10.2%
CCN1CCC[C@H]1CNC(=O)c1c(OC)ccc(Br)c1OC | -2.66% [at 42.5 µM, active compounds read high]
O=C(O)C1CCC(C(=O)O)CC1 (stereo not given) | -2.55%
